hgDAF12 agonist = hgDAF-12 agonism, primary luciferase screen | activation, % at 6.8 µM | HEK293 GAL4-hgDAF12 UAS-luciferase reporter, agonist luminescence; normalized to butyrate control | actives 1.8% (n = 370,000);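 active means activation above a cutoff set at the mean of all screened compounds plus 3 SD, cut at about 10% in these data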
DAX1 inh-1 = inhibits human nuclear receptor DAX1 | P51843 | HEK293 Gal4-DAX1 luciferase reporter, luminescence | inhibition, % at 6.75 µM | actives 0.99% (n = 340,000);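 active means inhibition above the mean over all tested compounds plus 3 SD, cut at about 4.2% in these data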;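 further: inhibition shows as a rise in luminescence from relieved DAX1 repression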
Target sequence (P51843 207-470 limits assumed): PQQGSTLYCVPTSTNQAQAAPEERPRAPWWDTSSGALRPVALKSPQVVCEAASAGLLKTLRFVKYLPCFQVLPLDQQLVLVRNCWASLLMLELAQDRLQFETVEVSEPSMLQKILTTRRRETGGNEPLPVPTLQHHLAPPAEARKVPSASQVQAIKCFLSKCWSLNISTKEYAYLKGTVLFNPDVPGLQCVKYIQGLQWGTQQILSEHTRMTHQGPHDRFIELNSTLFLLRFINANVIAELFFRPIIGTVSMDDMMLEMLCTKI
DAX1 inh-2 = blocks DAX1 repression of SF-1 activated StAR promoter. actives 1.1% (n = 370,000). HEK293T StAR-luciferase reporter, SF-1/DAX-1 repression relief. inhibition, % at 6.8 µM;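 active means inhibition above the mean over all tested compounds plus 3 SD, cut at about 3.6% in these data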;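 further: higher inhibition means more luminescence from relief of DAX-1 repression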
ssDAF-12 act = activates DAF-12 receptor from parasite S. stercoralis; HEK293 ssDAF-12/GRIP1 lit1-tk-luc reporter, luminescence; % of 3 µM dafachronic acid response; activation, % at 6.8 µM; actives 1% (n = 370,000);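 active means activation above the mean over all tested compounds plus 3 SD, cut at about 0.9% in these data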
hcDAF-12 act = activators of H. contortus DAF-12 nuclear receptor; actives 1.4% (n = 370,000); HEK293 hcDAF-12 lit1-tk-luc reporter, luminescence; 0% DMSO, 100% Δ7-dafachronic acid; activation, % at 6.8 µM;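 active means activation above the mean of all tested compounds plus 3 SD, cut at about 5.5% in these data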
DAX1 inh confirm = NR0B1 (human) inhibition, confirmation; actives 87% (n = 2,400); HEK293T StAR-promoter luciferase reporter, SF-1/DAX-1 repression; inhibition, % at 6.8 µM; shares compounds with DAX1 inh-2;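 active means inhibition above the average of every tested compound plus 3 SD, cut at about 3.8% in these data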;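 further: active compounds raise luminescence by relieving repression of the StAR reporter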
SF1 mutant ctr = counter-screen for DAX1 inhibitors: nonselective inhibitors with SF-1 AF2 mutant; shares compounds with DAX1 inh-2; HEK293 StAR-luciferase, luminescence; inhibition, % at 6.8 µM; actives 78% (n = 2,400);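 active means inhibition above the mean of all tested compounds plus 3 SD, cut at about 3% in these data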
Hits are given with their value; - = inactive; . = not tested or not shown. Shown are actives, neighbours in structure and some others; about 4.1% of the full set was active somewhere.

SMILES | hgDAF12 agonist | DAX1 inh-1 | DAX1 inh-2 | ssDAF-12 act | hcDAF-12 act | DAX1 inh confirm | SF1 mutant ctr
Cn1cnc2cc(NC(=O)c3cccs3)ccc21 | - | 5.7 | 4.6 | - | - | 3.8 | 3.7
C/C(=N\NC(=O)c1ccc(O)cc1)c1ccc(NC(=O)Cc2ccccc2)cc1 | 12 | - | 5.5 | - | - | - | -
COc1cccc(C(=O)N2CCC[C@@H]2C(=O)N2CCC[C@@H]2C(=O)NCc2ccccc2)c1 | - | . | - | - | - | . | .
CC(C)(c1ccccc1)c1ccc(OCc2ccc(C(=O)O)o2)cc1 | - | - | 11.1 | - | - | 5.3 | 4.9
Cc1cc(NCCc2c[nH]c3ccccc23)ccc1Nc1cccnc1 | - | . | - | - | - | . | .
CCCNC(=O)c1noc2c1CCc1ccccc1-2 | - | - | 4.5 | - | - | - | 3.0
O=C1SC(SC(=Nc2ccccc2)Nc2ccccc2)C(=O)N1c1ccccc1 (stereo unspecified) | 13.4 | - | 5.9 | - | - | - | -
O=C(CSc1n[nH]c(=O)n1C1CC1)Nc1ccccc1 | - | - | 11 | - | - | - | -
COc1ccccc1NC(=O)Nc1ccc2c(c1)CCC2 | - | - | 8.1 | - | - | 6.3 | 4.9
CCNc1nc(NCC)n2c(SCC(=O)Nc3ccccc3F)nnc2n1 | - | - | 4.5 | - | - | - | -
O=C(NCCC1=CCCCC1)c1ccc(F)cc1 | 11 | - | 6.4 | - | - | 18 | 6.3
COc1ccc(Nc2nc(-c3cccs3)cs2)cc1 | 18 | . | 7.1 | 3.8 | 16 | 19 | 11
C[C@@H]1CC[C@H](O)/C=C/C(=O)O[C@H](C)CC[C@H](O)/C=C/C(=O)O1 | - | - | - | - | - | . | .
Cc1ccc(CC(=O)O/N=C(\N)c2ccccn2)cc1 | 11 | - | 5.0 | - | - | 4.0 | 3.2
O=C(COC(=O)c1ccccc1-n1cnnn1)c1ccc(F)cc1 | - | - | 7.7 | - | - | 7.5 | 5.6
COc1cc(NC2c3ccccc3C(=O)N2c2ccc(C)cn2)cc(OC)c1OC (stereo unspecified) | - | - | 6.1 | - | - | - | 3.1
COC(=O)[C@H](CC(C)C)N(Cc1cn(CC2CCCCC2)nn1)S(=O)(=O)c1ccc(F)cc1Br | - | . | - | - | - | . | .
Cc1cc(C)nc(/N=C(\N)N2CCCCCC2)n1 | - | - | - | - | - | . | .
CC(=O)c1ccc(NC(=O)c2cnn3ccccc23)cc1 | - | - | 5.8 | - | - | 5.3 | -
COc1cccc(C(=O)Nc2nnc(SCC(=O)Nc3ccc(NC(C)=O)cc3)s2)c1 | - | - | 10 | - | 5.6 | 9.1 | 6.6
CCc1ccc(N2CCN(S(=O)(=O)CC34CCC(CC3=O)C4(C)C)CC2)cc1 (stereo unspecified) | - | - | - | - | - | . | .
O=C(Nc1ccc2ccccc2c1)c1cccnc1 | - | - | 4.7 | - | - | 11 | 7.7
COc1cccc(-c2nc3ccc(C(=O)N4CCCC(O)C4)cc3o2)c1 (stereo unspecified) | - | - | 5.3 | - | - | 7.4 | 7.4
Cc1sc2nc(SCC(=O)Nc3ccc(Cl)c(C(=O)O)c3)[nH]c(=O)c2c1C | 17 | - | 6.0 | - | - | 12 | 9.5
COc1cc(C)ccc1OCc1cc(C(=O)NCc2ccncc2)no1 | 11 | - | 4.7 | - | - | 5.3 | 3.0
SMILES | hgDAF12 agonist | DAX1 inh-1 | DAX1 inh-2 | ssDAF-12 act | hcDAF-12 act | DAX1 inh confirm | SF1 mutant ctr
CCC(=O)Nc1ccc2c(c1)ncn2C | - | - | - | - | - | . | .
COc1ccc(-c2coc3cc(O)ccc3c2=O)cc1 | - | - | 4.9 | - | - | 11 | 5.1
COc1ccc(-n2c(SCC(=O)NN=Cc3c(O)ccc4ccccc34)nnc2-c2ccc(C(C)(C)C)cc2)cc1 | - | . | - | - | - | . | .
Cc1ccc(C(=O)Cn2cnc3ccccc3c2=O)cc1C | - | - | - | - | - | . | .
Cc1cc(O)c(C(=O)/C=C/c2ccccc2)c(=O)o1 | - | - | - | - | - | . | .
Cc1ccc(C(=O)Nc2cnc3ccccc3c2)cc1 | - | - | - | - | - | . | .
CCN(CC(=O)Nc1ccc2c(c1)OCCO2)C(=O)c1ccc(Cl)cc1Cl | 11 | - | 6.0 | - | - | 7.5 | 5.9
CS(=O)(=O)c1ccc(S(=O)(=O)NCC2CCN(C(=O)C(=O)c3cc4ccccc4o3)CC2)cc1 | - | . | - | - | - | . | .
Cc1ccc(NC(=O)COc2ccc3c(c2)CCC3)nc1 | 10.6 | - | 5.1 | - | - | 8.4 | 3.5
O=C(Nc1ccc(N2CCCC2)cc1)c1cc(Cl)ccc1Cl | - | - | - | - | - | . | .
Cc1cc(NC2CCCC2)n2ncc(-c3ccccc3)c2n1 | - | - | - | - | - | . | .
COC(=O)[C@]12C[C@H](CC(=O)N3CCC(c4ccccc4)CC3)C(=O)N(Cc3ccccc3)C1=C[C@H](C(C)(C)C)O[C@@H]2C | - | . | - | - | - | . | .
Cc1onc(-c2ccccc2)c1C(=O)NCC1CCN(C(=O)C(=O)c2cccs2)CC1 | - | . | - | - | - | . | .
O=C(c1ccc2oc(CCCc3ccccc3)nc2c1)N1CCCC1 | 11 | - | 9.0 | 1.0 | 5.8 | 9.5 | 6.9
N#Cc1ccccc1NC(=O)COC(=O)c1cccs1 | - | - | - | - | - | . | .
CCC(=O)C1CCCN(C(=O)c2ccc3nc(-c4cccc(OC)c4)oc3c2)C1 (stereo unspecified) | - | - | 7.0 | - | - | 8.3 | 5.7
CCCC(=O)N1CCCC(c2nc(-c3cccc(OC)c3)no2)C1 (stereo unspecified) | 12 | 4.7 | 4.6 | - | - | 12 | 5.7
CCC(C)(C)C1CCC(=NNc2nc3ccccc3[nH]2)CC1 (stereo unspecified) | - | - | - | - | - | . | .
COc1ccc(C(=O)N2[C@@H](C(C)C)COc3cc(Br)ccc3S2(=O)=O)cc1 | - | - | - | - | - | . | .
Cc1ccnc(NC(=O)c2ccc(OCC3CCCO3)cc2)c1 (stereo unspecified) | - | - | 6.8 | - | - | 4.5 | -
Brc1ccc(-c2nc(-c3cccnc3)no2)o1 | - | - | - | - | - | . | .
Cc1cccnc1NC(=O)COc1ccc2c(c1)CCC2 | - | - | 6.1 | 1.0 | - | 4.7 | -
CSc1ccccc1NC(=O)CN(C)Cc1ccc(Br)cc1 | - | - | - | - | - | . | .
